{
  "source": "PubChem BioAssay (EPA / NIEHS)",
  "note": "Activity calls are given as the source filed them. How the source made its calls: active means hit-call score of the fitted dose curve at least 0.9, where 1 is the maximum; inactive means score below 0.9.",
  "data": [
    {"experiment": "STM_H9_CystineISnorm_perc: Stemina devTOX quickPredict H9 human embryonic stem cell (hESC)-based Assay for Cystine (CYSS) Metabolite Biomarker, Normalized (AID 2283713)", "source_text": "STM_H9_secretome utilizes undifferentiated H9 cells to measure relative changes in two metabolites, ornithine (ORN) and cystine (CYSS) in the secretome, targeting a critical drop in the ORN/CYSS ratio as a biomarker for developmental toxicity.STM_H9_CystineISnorm_perc is one of 10 components calculated in the STM_H9_secretome assay. It measures the integrated area of the endogenous cystine normalized to the spiked-in isotopically labeled standard and to the median value of the 0.1% DMSO neutral control treatment using UPLC-HRMS technology.Data from the assay component STM_H9_CystineISnorm_perc was analyzed at the assay endpoint STM_H9_CystineISnorm_perc in the positive analysis fitting direction relative to DMSO as the negative control and baseline of activity. Using a type of binding reporter, gain or loss-of-signal activity can be used to understand relative metabolite change.\nH9 hESCs maintained in a pluripotent state were exposed to test compound for 72h with chemical replenishment with media replacement every 24h. Cell-conditioned media from the final 24-h treatment period was collected for analysis of the targeted biomarker, and cell viability of the corresponding cell layer was assessed. The chemical library was tested in blinded fashion. Each test plate included 1uM Methotrexate (MTX; Selleck Chemicals, Houston, Texas) as a positive reference, 5 nM MTX as a negative reference, 0.1% DMSO as the neutral (vehicle) control, and sample-level media blanks.H9 cell-conditioned media from the final 24-h treatment period was collected for analysis of the targeted biomarker and cell viability was measured from the corresponding cell layer. Cell viability was measured using the CellTiter-Fluor assay (Promega, Madison, Wisconsin) based on proteolytic cleavage of a substrate to fluorescent signal proportional to the number of living cells. The cell viability Relative Fluorescence Unit (RFU) was background corrected and normalized to mean RFU of the neutral control (0.1% DMSO). The collected H9-cell-conditioned media samples were processed for targeted biomarker analysis as described (Palmer et al., 2013). Briefly, spent media samples were deproteinized (40% acetonitrile) and processed for UPLC-HRMS. Data acquisition was performed using 4 separate UPLC-HRMS systems, consisting of an Agilent 1290 Infinity LC system (Agilent Technologies) interfaced with an Agilent high-resolution mass spectrometer (models G6520A, G6520B, G6530A, and G6224A). A Waters Acquity UPLC BEH Amide column (2.1mm x 50mm, 1.7lm particle size; Waters, Milford, Massachusetts) maintained at 40C was applied for separation of metabolites using a 6.5min solvent gradient with 0.1% formic acid in water and 0.1% formic acid in acetonitrile (1.0ml/min flow rate). Data were acquired using MassHunter Acquisition software (version B 04.00, Agilent Technologies). The extracted ion chromatogram (EIC) areas for ORN, CYSS, and their respective spike-in C13-standards were determined using the Agilent MassHunter Quantitative Analysis software, version B.05.00 or newer (Agilent Technologies), and data were normalized as described in Palmer et al. (2017).", "values": [
      {"smiles": "COCCOCCOC", "outcome": "inactive"},
      {"smiles": "Oc1ccc2ccccc2c1N=Nc1ccccc1", "outcome": "inactive"},
      {"smiles": "Cc1cc(NC(=O)C(=O)O)cc(C)c1Oc1ccc(O)c2c1CCC2", "outcome": "inactive"},
      {"smiles": "C=CCOC(=O)c1ccccc1C(=O)OCC=C", "AC50": "53.5 µM (active)"},
      {"smiles": "CCCc1cc(=O)[nH]c(=S)[nH]1", "outcome": "inactive"},
      {"smiles": "NC(=O)Cn1c(=O)cc(CCN2CCN(c3nccc4sccc34)CC2)c2ccc(F)cc21", "outcome": "inactive"},
      {"smiles": "COC(=O)c1ccc(O)cc1", "outcome": "inactive"},
      {"smiles": "Cc1oc(-c2ccccc2)nc1CCOc1cccc2c1ccn2CCC(=O)O", "AC50": "0.0105 µM (active)"},
      {"smiles": "CC(CO)OC(C)CO", "note": "(centres undefined) (tested in a mixture with another compound)", "outcome": "inactive"},
      {"smiles": "CN1CCN(Cc2cc(-c3ccc4[nH]c(=O)oc4c3)co2)[C@@H](c2ccc(F)cc2)C1", "AC50": "5 µM (active)"},
      {"smiles": "COc1ccc2c(c1)c(CC(=O)O)c(C)n2C(=O)c1ccc(Cl)cc1", "outcome": "inactive"},
      {"smiles": "Cc1nc(-c2ccc3c(c2)CCN(CCC2CCC(NC(=O)/C=C/c4ccc(F)cc4)CC2)CC3)no1", "note": "(centres undefined)", "outcome": "inactive"},
      {"smiles": "CCOc1ccc2c(c1)C(C)=CC(C)(C)N2", "outcome": "inactive"},
      {"smiles": "COc1ccc(S(=O)(=O)N2C(=O)[C@@](c3ccccc3OC)(N3C[C@H](O)C[C@H]3C(=O)N(C)C)c3cc(Cl)ccc32)c(OC)c1", "outcome": "inactive"},
      {"smiles": "Nc1ccccc1N", "outcome": "inactive"},
      {"smiles": "O=C(O)Cc1ccccc1Nc1c(Cl)cccc1Cl", "outcome": "inactive"},
      {"smiles": "Cc1c(C(=O)O)c(O)cc2c1C(=O)c1c(O)c([C@@H]3O[C@H](CO)[C@@H](O)[C@H](O)[C@H]3O)c(O)c(O)c1C2=O", "outcome": "inactive"},
      {"smiles": "CCCCc1ccc2c(n1)[C@@H](c1ccc(OC)cc1C[C@H](C)C(=O)O)[C@H](C(=O)O)[C@H]2c1ccc2c(c1)OCO2", "outcome": "inactive"},
      {"smiles": "Cc1cccc(Nc2cc(Cl)nc(SCC(=O)O)n2)c1C", "AC50": "53.6 µM (active)"},
      {"smiles": "OC[C@@H](O)[C@@H](O)[C@H](O)[C@H](O)CO", "outcome": "inactive"},
      {"smiles": "CCCCC(CC)COC(=O)CC(C(=O)OCC(CC)CCCC)S(=O)(=O)O", "note": "(centres undefined)", "outcome": "inactive"},
      {"smiles": "O=c1c(O)c(-c2ccc(O)c(O)c2)oc2cc(O)cc(O)c12", "outcome": "inactive"},
      {"smiles": "O=c1[nH]cc(F)c(=O)[nH]1", "AC50": "2.71 µM (active)"},
      {"smiles": "CC1=C(/C=C/C(C)=C/C=C/C(C)=C/CO)C(C)(C)CCC1", "outcome": "inactive"}
    ]}
  ]
}
